Assay in all cases: universal protein binding microarray (PBM); transcription factors of Arabidopsis thaliana; high values mean tight binding
What all share (conditions): protein: recombinant; tags: GST; chain copies: 2; dsDNA, one strand shown

In one test the target is T1, GST-ANAC092(1-176) (Arabidopsis thaliana, UniProt Q9FKA0 1-176).
T1 sequence: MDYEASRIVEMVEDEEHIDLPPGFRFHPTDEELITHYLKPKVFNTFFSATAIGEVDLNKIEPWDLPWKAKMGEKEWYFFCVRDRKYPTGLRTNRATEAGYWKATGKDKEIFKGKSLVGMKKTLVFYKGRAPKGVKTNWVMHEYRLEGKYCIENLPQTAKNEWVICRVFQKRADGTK
The method in brief:
(§1)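 Binding is expressed as the normalised enrichment score (E-score). Proteins carrying a GST tag, whether NAC-domain, full-length or DNA-binding-domain forms, were induced in cells, and zinc acetate was added for zinc-finger proteins. After purification on glutathione–Sepharose 4B and quantification by A280 or anti-GST western blot, each was applied in duplicate at 200 to 500 nM final to custom all-10-mer Agilent 4 × 180K arrays made double-stranded by primer extension. Gapped and ungapped 8-mers were scored.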

For the next test, the target named is T2, GST-ANAC019 NAC domain (Arabidopsis thaliana, UniProt Q9C932 14-162).
T2 sequence: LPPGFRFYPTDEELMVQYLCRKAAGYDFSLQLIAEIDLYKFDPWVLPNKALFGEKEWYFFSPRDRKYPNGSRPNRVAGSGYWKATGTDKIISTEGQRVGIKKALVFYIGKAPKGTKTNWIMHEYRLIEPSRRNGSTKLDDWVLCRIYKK
A digest of the protocol:
as §1

Another test has as its target T3, GST-ANAC055(1-171) (Arabidopsis thaliana, UniProt Q9LDY8 1-171).
T3 sequence: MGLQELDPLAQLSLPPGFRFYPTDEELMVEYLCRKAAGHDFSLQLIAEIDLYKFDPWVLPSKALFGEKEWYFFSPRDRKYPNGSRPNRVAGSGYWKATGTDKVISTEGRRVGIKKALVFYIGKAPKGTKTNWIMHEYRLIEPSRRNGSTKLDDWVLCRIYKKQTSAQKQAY
The method in brief: as §1

The target in another test is T4, GST-ATAF1 NAC domain (Arabidopsis thaliana, UniProt Q39013 7-158).
T4 sequence: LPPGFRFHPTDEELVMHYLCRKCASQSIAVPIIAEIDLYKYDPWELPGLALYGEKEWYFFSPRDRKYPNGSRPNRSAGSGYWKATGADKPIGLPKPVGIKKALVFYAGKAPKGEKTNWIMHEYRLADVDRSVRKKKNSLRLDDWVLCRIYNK
A digest of the protocol: as §1

Test [1] addresses T5, GST-ANAC092(1-285) full length (Arabidopsis thaliana, UniProt Q9FKA0 1-285).
T5 sequence: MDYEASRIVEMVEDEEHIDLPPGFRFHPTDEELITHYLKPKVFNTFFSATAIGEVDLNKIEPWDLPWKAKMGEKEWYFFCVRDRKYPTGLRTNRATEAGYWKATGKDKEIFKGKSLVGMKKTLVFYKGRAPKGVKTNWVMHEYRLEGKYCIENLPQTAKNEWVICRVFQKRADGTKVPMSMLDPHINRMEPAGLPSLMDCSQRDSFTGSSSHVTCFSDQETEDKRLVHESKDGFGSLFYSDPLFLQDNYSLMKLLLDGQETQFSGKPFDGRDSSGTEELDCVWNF
The method in brief: as §1

A further test addresses T6, GST-NAP(1-166) (Arabidopsis thaliana, UniProt O49255 1-166).
T6 sequence: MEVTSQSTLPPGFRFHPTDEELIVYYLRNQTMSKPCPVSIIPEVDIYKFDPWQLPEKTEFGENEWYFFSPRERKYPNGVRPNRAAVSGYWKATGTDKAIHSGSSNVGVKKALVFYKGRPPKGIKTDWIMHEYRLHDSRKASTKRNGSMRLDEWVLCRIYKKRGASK
The method in brief: as §1

The target in another test is T7, GST-NST2(1-184) (Arabidopsis thaliana, UniProt Q9M274 1-184).
T7 sequence: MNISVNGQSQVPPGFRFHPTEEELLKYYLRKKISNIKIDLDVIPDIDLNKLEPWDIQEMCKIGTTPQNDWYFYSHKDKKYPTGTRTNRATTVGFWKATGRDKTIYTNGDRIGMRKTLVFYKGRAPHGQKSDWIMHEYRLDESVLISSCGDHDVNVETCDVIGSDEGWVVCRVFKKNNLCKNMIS
The method in brief: as §1

Another test addresses T8, GST-SND1(1-203) (Arabidopsis thaliana, UniProt Q9LPI7 1-203).
T8 sequence: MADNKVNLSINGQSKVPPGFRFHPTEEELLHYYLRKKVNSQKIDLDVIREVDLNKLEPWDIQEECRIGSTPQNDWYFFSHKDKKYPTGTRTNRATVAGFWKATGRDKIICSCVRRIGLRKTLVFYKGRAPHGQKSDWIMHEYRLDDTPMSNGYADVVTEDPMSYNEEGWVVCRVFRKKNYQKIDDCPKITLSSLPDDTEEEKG
The method in brief:
as §1

In another test the target is T9, GST-VND3 NAC domain (Arabidopsis thaliana, UniProt Q9FH59 12-162).
T9 sequence: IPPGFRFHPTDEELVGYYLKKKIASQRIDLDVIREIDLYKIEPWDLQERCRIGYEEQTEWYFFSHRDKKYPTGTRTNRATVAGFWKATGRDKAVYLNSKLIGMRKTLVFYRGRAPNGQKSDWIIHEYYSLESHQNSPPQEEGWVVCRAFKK
The method in brief: as §1

For another test, the target named is T10, GST-VND7 NAC domain (Arabidopsis thaliana, UniProt Q9C8W9 9-158).
T10 sequence: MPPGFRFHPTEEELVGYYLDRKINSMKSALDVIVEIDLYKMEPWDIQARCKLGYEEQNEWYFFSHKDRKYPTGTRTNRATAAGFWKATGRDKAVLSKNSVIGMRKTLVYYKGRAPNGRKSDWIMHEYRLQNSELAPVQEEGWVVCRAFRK
The method in brief:
as §1

In another test the target is GST-NTL6(1-168) (Arabidopsis thaliana, UniProt Q9SCK6 1-168). A digest of the protocol: as §1
The next test concerns the target T11, GST-NTL8 NAC domain (Arabidopsis thaliana, UniProt Q9XIN7 14-156).
T11 sequence: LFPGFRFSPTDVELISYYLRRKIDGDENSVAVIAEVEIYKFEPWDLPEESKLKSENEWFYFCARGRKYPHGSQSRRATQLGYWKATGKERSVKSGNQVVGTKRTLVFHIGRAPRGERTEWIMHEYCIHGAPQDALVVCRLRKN
The method in brief:
as §1

Chain of GST-NTL6(1-168) (Q9SCK6 1-168): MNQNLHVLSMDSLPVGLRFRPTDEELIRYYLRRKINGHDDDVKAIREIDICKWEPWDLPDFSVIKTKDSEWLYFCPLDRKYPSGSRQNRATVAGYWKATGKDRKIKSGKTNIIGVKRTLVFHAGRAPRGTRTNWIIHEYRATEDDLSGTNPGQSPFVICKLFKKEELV

In the case of GTACGGAA, the binding signal in the test with GST-ANAC092(1-176) was found to be 0.349 E-score; with GST-ANAC019 NAC domain, 0.458 E-score; with GST-ANAC055(1-171), 0.43 E-score; in the test with GST-ATAF1 NAC domain, 0.369 E-score; in test [1] it was 0.376 E-score; with GST-NAP(1-166), 0.396 E-score. Besides, the binding signal amounted to 0.138 E-score with GST-NST2(1-184), 0.221 E-score with GST-SND1(1-203), 0.42 E-score in the test with GST-VND3 NAC domain and 0.425 E-score with GST-VND7 NAC domain.

For the sequence AAACACGC, the binding signal was 0.415 E-score with GST-ANAC092(1-176); 0.261 E-score in the test with GST-ANAC019 NAC domain; 0.262 E-score with GST-ANAC055(1-171); 0.233 E-score with GST-ATAF1 NAC domain; 0.442 E-score in test [1]; 0.225 E-score with GST-NAP(1-166). The binding signal with GST-NST2(1-184) stood at 0.198 E-score; with GST-SND1(1-203), 0.259 E-score; in the test with GST-VND3 NAC domain it was 0.201 E-score; with GST-VND7 NAC domain it was 0.21 E-score.

On to AAAGCAAC, for which the binding signal is 0.268 E-score with GST-ANAC092(1-176); 0.0839 E-score with GST-NTL6(1-168); 0.0548 E-score in the test with GST-ANAC055(1-171); 0.373 E-score in test [1]; 0.277 E-score in the test with GST-NST2(1-184); 0.0929 E-score with GST-NTL8 NAC domain. The binding signal in the test with GST-SND1(1-203) came to 0.401 E-score; with GST-VND3 NAC domain, 0.0501 E-score; with GST-VND7 NAC domain, 0.145 E-score.

Take ACGGCAAC: the binding signal amounted to 0.401 E-score in the test with GST-ANAC092(1-176); 0.386 E-score with GST-ANAC019 NAC domain; 0.375 E-score with GST-ANAC055(1-171); 0.288 E-score with GST-ATAF1 NAC domain; 0.42 E-score in test [1]; 0.264 E-score with GST-NAP(1-166). The binding signal with GST-NST2(1-184) was 0.264 E-score; with GST-SND1(1-203), 0.246 E-score; in the test with GST-VND3 NAC domain, 0.326 E-score; with GST-VND7 NAC domain, 0.331 E-score.

In the case of TCACGGAA, the binding signal with GST-ANAC092(1-176) was 0.363 E-score; with GST-ANAC019 NAC domain, 0.465 E-score; with GST-ANAC055(1-171) it was 0.432 E-score; with GST-ATAF1 NAC domain, 0.332 E-score; in test [1], 0.381 E-score; with GST-NAP(1-166), 0.383 E-score. The binding signal with GST-SND1(1-203) is 0.219 E-score; in the test with GST-VND3 NAC domain, 0.381 E-score; with GST-VND7 NAC domain it was 0.436 E-score.

In the case of GAAGCAAC, the binding signal with GST-ANAC092(1-176) was found to be 0.372 E-score; with GST-NTL6(1-168) it was 0.399 E-score; with GST-ANAC055(1-171), 0.142 E-score; with GST-ATAF1 NAC domain, 0.103 E-score; in test [1] it was 0.417 E-score; in the test with GST-NST2(1-184) it was 0.282 E-score. Besides, the binding signal turned out to be 0.416 E-score with GST-NTL8 NAC domain, 0.443 E-score in the test with GST-SND1(1-203), 0.0788 E-score with GST-VND3 NAC domain and 0.228 E-score with GST-VND7 NAC domain.

Turning to ATGTCGTG, the binding signal in the test with GST-ANAC092(1-176) was 0.267 E-score; with GST-ANAC019 NAC domain, 0.419 E-score; with GST-ANAC055(1-171) it was 0.371 E-score; with GST-ATAF1 NAC domain, 0.289 E-score; in [1], 0.336 E-score; with GST-NAP(1-166), 0.2 E-score. Further, the binding signal with GST-NST2(1-184) was 0.0589 E-score; with GST-SND1(1-203), 0.118 E-score; in the test with GST-VND3 NAC domain, 0.362 E-score; with GST-VND7 NAC domain it was 0.37 E-score.

Consider ATAACGTG, for which the binding signal in the test with GST-ANAC092(1-176) was determined as 0.446 E-score; with GST-ANAC019 NAC domain, 0.0978 E-score; with GST-ANAC055(1-171), 0.143 E-score; with GST-ATAF1 NAC domain it was 0.142 E-score; in test [1], 0.447 E-score; in the test with GST-NAP(1-166), 0.165 E-score. The binding signal in the test with GST-NST2(1-184) is 0.221 E-score; in the test with GST-SND1(1-203), 0.299 E-score; with GST-VND3 NAC domain, 0.191 E-score; with GST-VND7 NAC domain it was 0.109 E-score.
